{"source": "paper PMC7862700", "about": "“An all-to-all approach to the identification of sequence-specific readers for epigenetic DNA modifications on cytosine”", "assay_in_all_cases": "DAPPL (digital affinity profiling via proximity ligation, sequencing); 10 mM Tris-HCl pH 7.5, 50 mM NaCl, 1 mM DTT, 4% glycerol, room temperature, 30 min; GST-TFs on glutathione beads, 16-mer random dsDNA library, 0.1% formaldehyde crosslink after washing; high values mean tight binding", "details_in_all_cases": "protein: recombinant; tags: N-terminal GST; dsDNA, one strand shown", "key": {"[1]": {"target": "T1, ELK4 (Homo sapiens, UniProt P28324-2 1-405)", "T1 sequence": "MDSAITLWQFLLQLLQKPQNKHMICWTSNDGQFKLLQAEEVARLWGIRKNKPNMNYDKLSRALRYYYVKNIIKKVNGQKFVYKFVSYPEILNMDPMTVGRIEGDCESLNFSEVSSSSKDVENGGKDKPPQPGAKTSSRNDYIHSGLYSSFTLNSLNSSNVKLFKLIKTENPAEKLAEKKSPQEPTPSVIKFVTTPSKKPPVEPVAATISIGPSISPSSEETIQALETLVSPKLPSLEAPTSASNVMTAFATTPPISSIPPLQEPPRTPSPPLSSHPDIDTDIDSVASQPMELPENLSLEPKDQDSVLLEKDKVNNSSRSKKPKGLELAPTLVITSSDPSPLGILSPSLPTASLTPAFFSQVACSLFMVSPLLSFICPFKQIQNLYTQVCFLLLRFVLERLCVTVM", "summary_of_the_method": "(§1)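 Human transcription factors fused to GST were expressed in yeast, captured on glutathione beads, given DNA barcodes and pooled with a GST-only negative control. Pools were incubated with 200 nmole of a 16-mer random double-stranded DNA library in Tris/NaCl/DTT/glycerol buffer at room temperature for 30 min. They were then washed, crosslinked with 0.1% formaldehyde, proximity-ligated (BsaI/T4 ligase, 1 h, 37 °C), PCR-amplified and sequenced on an Illumina NextSeq500. Binding signal is each 6-mer's read frequency for a factor divided by its frequency for the GST control.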"}, "[2]": {"target": "T2, ETV2 (Homo sapiens, UniProt O00321 1-342)", "T2 sequence": "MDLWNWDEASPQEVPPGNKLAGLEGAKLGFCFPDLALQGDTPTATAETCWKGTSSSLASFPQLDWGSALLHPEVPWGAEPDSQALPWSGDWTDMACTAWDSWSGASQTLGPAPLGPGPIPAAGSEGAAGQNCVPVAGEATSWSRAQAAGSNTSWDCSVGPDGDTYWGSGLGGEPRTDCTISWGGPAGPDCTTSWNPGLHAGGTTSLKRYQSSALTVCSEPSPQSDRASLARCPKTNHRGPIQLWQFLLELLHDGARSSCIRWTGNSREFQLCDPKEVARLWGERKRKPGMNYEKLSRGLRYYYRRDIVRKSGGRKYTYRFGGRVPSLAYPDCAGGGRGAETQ", "summary_of_the_method": "as §1"}, "[3]": {"target": "T3, ELF3 (Homo sapiens, UniProt P78545 1-371)", "T3 sequence": "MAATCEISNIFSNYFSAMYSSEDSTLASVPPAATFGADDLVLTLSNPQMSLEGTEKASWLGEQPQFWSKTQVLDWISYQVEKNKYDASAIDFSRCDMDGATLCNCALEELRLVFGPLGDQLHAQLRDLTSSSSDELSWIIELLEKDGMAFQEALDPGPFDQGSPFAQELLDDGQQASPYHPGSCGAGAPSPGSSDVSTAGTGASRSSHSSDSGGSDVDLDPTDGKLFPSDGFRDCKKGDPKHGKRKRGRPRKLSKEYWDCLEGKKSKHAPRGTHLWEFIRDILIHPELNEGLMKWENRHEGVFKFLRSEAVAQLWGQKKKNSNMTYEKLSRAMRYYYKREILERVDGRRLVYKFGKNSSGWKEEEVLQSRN", "summary_of_the_method": "as §1"}, "[4]": {"target": "ETV1 (Homo sapiens, UniProt P50549 1-477)", "sequence (P50549 whole entry)": "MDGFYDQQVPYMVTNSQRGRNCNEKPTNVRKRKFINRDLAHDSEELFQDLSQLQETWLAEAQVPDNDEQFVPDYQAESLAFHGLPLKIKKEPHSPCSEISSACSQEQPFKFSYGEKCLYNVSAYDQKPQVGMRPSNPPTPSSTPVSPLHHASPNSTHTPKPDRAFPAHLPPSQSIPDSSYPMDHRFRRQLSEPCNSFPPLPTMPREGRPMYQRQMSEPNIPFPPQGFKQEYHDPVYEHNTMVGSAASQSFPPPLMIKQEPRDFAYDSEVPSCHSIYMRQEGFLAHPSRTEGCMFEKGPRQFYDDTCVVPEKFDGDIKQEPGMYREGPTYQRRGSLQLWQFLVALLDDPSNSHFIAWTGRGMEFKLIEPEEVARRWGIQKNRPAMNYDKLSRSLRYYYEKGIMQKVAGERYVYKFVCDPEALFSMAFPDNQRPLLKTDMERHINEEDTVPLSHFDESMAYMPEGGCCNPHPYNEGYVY", "summary_of_the_method": "as §1"}, "[5]": {"target": "T4, ERF (Homo sapiens, UniProt P50548 1-548)", "T4 sequence": "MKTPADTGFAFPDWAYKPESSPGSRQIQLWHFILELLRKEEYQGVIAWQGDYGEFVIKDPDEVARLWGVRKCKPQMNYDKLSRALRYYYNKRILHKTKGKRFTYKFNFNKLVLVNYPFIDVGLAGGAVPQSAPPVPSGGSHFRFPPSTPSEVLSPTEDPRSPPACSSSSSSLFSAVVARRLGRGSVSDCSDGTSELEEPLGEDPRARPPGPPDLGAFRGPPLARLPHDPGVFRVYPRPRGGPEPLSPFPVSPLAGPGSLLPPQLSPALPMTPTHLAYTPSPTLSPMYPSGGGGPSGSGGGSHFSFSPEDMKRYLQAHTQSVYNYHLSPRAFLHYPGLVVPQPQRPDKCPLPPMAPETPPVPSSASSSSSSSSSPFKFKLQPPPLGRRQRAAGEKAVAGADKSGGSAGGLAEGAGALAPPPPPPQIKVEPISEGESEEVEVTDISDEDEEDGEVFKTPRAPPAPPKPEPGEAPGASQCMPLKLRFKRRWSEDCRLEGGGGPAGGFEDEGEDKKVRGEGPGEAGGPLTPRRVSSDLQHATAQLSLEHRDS", "summary_of_the_method": "as §1"}, "[6]": {"target": "T5, ETV3L (Homo sapiens, UniProt Q6ZN32 1-361)", "T5 sequence": "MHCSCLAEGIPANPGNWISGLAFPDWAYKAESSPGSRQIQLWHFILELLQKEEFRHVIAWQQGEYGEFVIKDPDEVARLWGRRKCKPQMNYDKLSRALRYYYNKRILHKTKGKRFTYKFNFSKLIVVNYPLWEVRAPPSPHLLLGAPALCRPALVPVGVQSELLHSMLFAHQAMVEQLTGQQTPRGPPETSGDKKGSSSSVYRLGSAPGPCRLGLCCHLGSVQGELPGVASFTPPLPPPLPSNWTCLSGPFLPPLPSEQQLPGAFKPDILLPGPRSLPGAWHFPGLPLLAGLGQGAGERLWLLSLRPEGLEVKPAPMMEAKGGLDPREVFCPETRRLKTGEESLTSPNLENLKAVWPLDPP", "summary_of_the_method": "as §1"}, "[7]": {"target": "T6, ETS2 (Homo sapiens, UniProt P15036 1-469)", "T6 sequence": "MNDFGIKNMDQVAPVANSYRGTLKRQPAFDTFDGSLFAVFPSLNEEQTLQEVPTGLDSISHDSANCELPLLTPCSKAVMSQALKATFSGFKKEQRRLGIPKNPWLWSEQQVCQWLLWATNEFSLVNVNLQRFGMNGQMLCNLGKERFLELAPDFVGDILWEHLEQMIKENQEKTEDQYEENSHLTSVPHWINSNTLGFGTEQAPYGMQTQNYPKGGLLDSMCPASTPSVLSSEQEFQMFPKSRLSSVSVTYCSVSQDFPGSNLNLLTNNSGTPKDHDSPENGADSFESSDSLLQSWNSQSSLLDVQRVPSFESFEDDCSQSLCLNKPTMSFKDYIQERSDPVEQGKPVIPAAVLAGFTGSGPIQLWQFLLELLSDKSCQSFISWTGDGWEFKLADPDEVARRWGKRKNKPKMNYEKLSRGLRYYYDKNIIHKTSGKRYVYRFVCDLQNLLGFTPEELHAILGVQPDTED", "summary_of_the_method": "as §1"}, "[8]": {"target": "T7, ETV7 (Homo sapiens, UniProt Q9Y603 1-341)", "T7 sequence": "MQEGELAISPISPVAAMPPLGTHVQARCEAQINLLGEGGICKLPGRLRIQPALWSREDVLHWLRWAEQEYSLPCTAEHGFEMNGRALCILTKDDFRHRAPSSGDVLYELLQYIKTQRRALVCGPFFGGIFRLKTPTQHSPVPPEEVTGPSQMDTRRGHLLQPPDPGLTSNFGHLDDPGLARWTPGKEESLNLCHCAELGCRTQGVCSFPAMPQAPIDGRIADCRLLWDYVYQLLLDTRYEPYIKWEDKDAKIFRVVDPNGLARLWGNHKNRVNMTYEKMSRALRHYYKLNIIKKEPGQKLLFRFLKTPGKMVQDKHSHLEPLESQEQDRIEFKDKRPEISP", "summary_of_the_method": "as §1"}, "[9]": {"target": "T8, ETV3 (Homo sapiens, UniProt P41162-2 1-143)", "T8 sequence": "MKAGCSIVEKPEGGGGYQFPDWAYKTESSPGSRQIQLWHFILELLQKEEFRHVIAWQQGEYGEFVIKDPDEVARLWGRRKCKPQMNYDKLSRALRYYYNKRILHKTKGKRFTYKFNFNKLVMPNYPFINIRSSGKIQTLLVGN", "summary_of_the_method": "as §1"}, "[10]": {"target": "ETV6 (Homo sapiens, UniProt P41212 1-452)", "sequence (P41212 whole entry)": "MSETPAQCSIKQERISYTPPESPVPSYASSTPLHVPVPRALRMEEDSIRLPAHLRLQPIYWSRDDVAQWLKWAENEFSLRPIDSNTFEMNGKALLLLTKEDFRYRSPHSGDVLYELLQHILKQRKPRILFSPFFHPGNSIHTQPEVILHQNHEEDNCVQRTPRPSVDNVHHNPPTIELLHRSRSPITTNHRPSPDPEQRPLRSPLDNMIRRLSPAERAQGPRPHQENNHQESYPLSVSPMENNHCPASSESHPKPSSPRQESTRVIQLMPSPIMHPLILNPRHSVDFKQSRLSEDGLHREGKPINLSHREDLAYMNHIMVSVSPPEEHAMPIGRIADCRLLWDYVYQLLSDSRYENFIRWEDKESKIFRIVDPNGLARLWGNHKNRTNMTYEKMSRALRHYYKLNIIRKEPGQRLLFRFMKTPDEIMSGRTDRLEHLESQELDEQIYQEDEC", "summary_of_the_method": "as §1"}}, "data": [{"sequence": "TGATTA", "values": [{"measurement": "binding signal", "setting": "[1]", "value": "1.16 fold enrichment (6-mer frequency, TF over GST control)"}, {"measurement": "binding signal", "setting": "[2]", "value": "1.07 fold enrichment (6-mer frequency, TF over GST control)"}, {"measurement": "binding signal", "setting": "[3]", "value": "1.18 fold enrichment (6-mer frequency, TF over GST control)"}, {"measurement": "binding signal", "setting": "[4]", "value": "1.09 fold enrichment (6-mer frequency, TF over GST control)"}, {"measurement": "binding signal", "setting": "[5]", "value": "1.16 fold enrichment (6-mer frequency, TF over GST control)"}, {"measurement": "binding signal", "setting": "[6]", "value": "1.07 fold enrichment (6-mer frequency, TF over GST control)"}, {"measurement": "binding signal", "setting": "[7]", "value": "1.03 fold enrichment (6-mer frequency, TF over GST control)"}, {"measurement": "binding signal", "setting": "[8]", "value": "1.05 fold enrichment (6-mer frequency, TF over GST control)"}, {"measurement": "binding signal", "setting": "[9]", "value": "1.08 fold enrichment (6-mer frequency, TF over GST control)"}, {"measurement": "binding signal", "setting": "[10]", "value": "1.06 fold enrichment (6-mer frequency, TF over GST control)"}]}]}
